# From PubChem BioAssay (NCATS)
# Where “and” joins values, the source holds several entries; their conditions need not be identical. Equal values may be shown once. Inconclusive results are not listed. Where a call stands in place of a potency, no number is given. Calls of active or inactive are those of the source. Unless noted, calls follow the shape of the full dose curve.
# Key:
# [1] = biological target: Cytochrome P450 2D6 (Homo sapiens) (UniProt P10635); experiment: Cytochrome P450 family 2 subfamily D member 6 (CYP2D6) small molecule antagonists: luciferase biochemical (cell-free) qHTS assay (AID 1645840; active = well fitted curve in the direction sought with a large enough effect in the repeat runs; an effect the other way counts as inactive or inconclusive; also: nearly all actives have a fitted effect of over 55% in size)
# Sequence of Cytochrome P450 2D6 (Homo sapiens) (P10635 whole entry, looked up): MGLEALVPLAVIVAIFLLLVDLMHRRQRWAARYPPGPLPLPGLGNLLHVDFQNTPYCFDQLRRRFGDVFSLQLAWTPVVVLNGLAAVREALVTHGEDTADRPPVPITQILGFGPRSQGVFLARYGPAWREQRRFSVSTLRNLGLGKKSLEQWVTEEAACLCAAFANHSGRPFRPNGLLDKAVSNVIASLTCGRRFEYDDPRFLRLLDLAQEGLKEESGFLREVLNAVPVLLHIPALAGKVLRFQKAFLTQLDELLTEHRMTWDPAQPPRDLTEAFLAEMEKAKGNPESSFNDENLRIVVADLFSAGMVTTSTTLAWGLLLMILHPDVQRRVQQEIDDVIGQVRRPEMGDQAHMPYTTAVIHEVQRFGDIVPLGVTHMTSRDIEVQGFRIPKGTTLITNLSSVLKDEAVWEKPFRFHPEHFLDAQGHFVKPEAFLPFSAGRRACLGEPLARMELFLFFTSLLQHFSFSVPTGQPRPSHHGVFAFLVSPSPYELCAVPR
# Method in brief: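 P450-Glo luminescent screen: recombinant CYP2D6 enzyme–proluciferin substrate mix preincubated with compound 10 min at room temperature, then NADPH regeneration added for 1 h at room temperature. Detection reagent added for 20 min; luciferin light read as relative luminescence units.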
# [2] = biological target: Cytochrome P450 2C9 (Homo sapiens) (UniProt P11712); experiment: Cytochrome P450 family 2 subfamily C member 9 (CYP2C9) small molecule antagonists: luciferase biochemical (cell-free) qHTS assay (AID 1645842; active = well fitted curve in the direction sought with a large enough effect in the repeat runs; an effect the other way counts as inactive or inconclusive; also: nearly all actives have a fitted effect of over 55% in size)
# Sequence of Cytochrome P450 2C9 (Homo sapiens) (P11712 whole entry, looked up): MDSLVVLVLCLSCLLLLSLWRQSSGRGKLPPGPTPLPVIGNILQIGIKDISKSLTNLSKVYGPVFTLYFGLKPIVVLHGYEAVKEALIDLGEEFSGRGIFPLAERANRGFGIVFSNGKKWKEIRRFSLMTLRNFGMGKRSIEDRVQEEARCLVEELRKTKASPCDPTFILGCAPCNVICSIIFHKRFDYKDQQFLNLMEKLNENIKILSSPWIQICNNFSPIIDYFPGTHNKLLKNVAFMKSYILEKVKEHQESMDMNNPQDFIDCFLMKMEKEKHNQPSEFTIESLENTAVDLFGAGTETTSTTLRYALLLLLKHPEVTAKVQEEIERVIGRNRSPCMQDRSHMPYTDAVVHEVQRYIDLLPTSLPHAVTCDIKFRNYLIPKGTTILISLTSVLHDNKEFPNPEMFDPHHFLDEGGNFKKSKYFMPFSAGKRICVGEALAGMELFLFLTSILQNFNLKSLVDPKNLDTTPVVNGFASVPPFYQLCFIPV
# Method in brief: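 Luminescence, after 20 min with luciferin detection reagent, reflected CYP2C9 turnover during a 1 h NADPH-driven reaction at 37C. Enzyme-substrate mix contained 0.4% bovine serum albumin and was preincubated with compound 10 min at room temperature.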
# [3] = Cytotoxicity counterscreen for inhibitors of SARS-CoV-2 cell entry (AID 1645845); also: nearly all actives have a fitted effect of over 50% in size
# Method in brief: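 Expi293F/hACE2 cells seeded overnight; cpd pin-transferred in DMSO, 1 h preincubation, + media, 48 h 37 C 5% CO2; ATPLite 1step luminescence; normalized to cells and no cells.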
# [4] = Primary qHTS to identify inhibitors of SARS-CoV-2 cell entry (AID 1645846); settings: activity change, negative = inhibition: at 57.1 µM (top of the series) unless noted; also: nearly all actives have a fitted effect of over 45% in size
# Method in brief: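 Data are normalized to wells receiving SARS-CoV-2-S pseudoparticles and those given bald particles. Entry signal was luciferase luminescence in stable hACE2 Expi293F cells, 48 hr post-infection, after 1 hr compound pretreatment.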
# Potency is read from the fitted curve at half-maximal effect.
compound,measurement,setting,value
Oc1c(Br)cc(Br)cc1Br,Potency,[1],inactive
same,Potency,[2],inactive
NCc1cccnc1,Potency,[2],inactive
CN(C)C(=S)SSC(=S)N(C)C,Potency,[2],3.47 µM (active)
same,Potency,[3],1.58 µM (active)
CC(C)=C[C@@H]1[C@@H](C(=O)OCc2coc(Cc3ccccc3)c2)C1(C)C,Potency,[1],inactive
same,Potency,[2],7.76 µM (active)
COc1ccc(OC)c(CC(C)N)c1 (stereo not given),Potency,[1],6.05 µM (active)
same,Potency,[2],inactive
CC(CC(C#N)(c1ccccc1)c1ccccc1)N(C)C (stereo not given),Potency,[1],5.61 µM (active)
same,Potency,[2],inactive
CCC(=O)C(CCN(C)C)(c1ccccc1)c1ccccc1,Potency,[1],5.49 µM (active)
same,Potency,[3],inactive
same,"activity change, negative = inhibition",[4],-43.2%
CCCCCCCCC(=O)NCc1ccc(O)c(OC)c1,Potency,[2],0.692 µM (active)
same,Potency,[3],inactive
same,"activity change, negative = inhibition",[4],4.35%
CCOC(=O)C1(c2ccccc2)CCN(CCc2ccc(N)cc2)CC1,Potency,[1],1.74 µM (active)
same,Potency,[3],inactive
CCOC(CN1CCN(CC(C)C(=O)c2ccccc2)CC1)c1ccccc1 (stereo not given),Potency,[3],inactive
CCCCCCCCCCCCOS(=O)(=O)O,Potency,[1],inactive
same,Potency,[2],inactive
same,Potency,[3],inactive
same,"activity change, negative = inhibition",[4],-9.15%
C[N+]1(CCC(C(N)=O)(c2ccccc2)c2ccccc2)CCCCC1,Potency,[2],inactive
CCC1(c2cccc(O)c2)CCCCN(C)C1 (stereo not given),Potency,[2],inactive
same,Potency,[3],inactive
same,Potency,[4],inactive
CN1C(=O)[C@@H](NC(=O)c2cc3ccccc3[nH]2)N=C(c2ccccc2)c2ccccc21,Potency,[1],inactive
same,Potency,[2],2.75 µM (active)
CCc1ccc(C2CCNCC2)cc1,Potency,[2],inactive
CN(C)CCOC(c1ccccc1)c1ccc(Br)cc1 (stereo not given),Potency,[3],inactive
same,"activity change, negative = inhibition",[4],-67.2%
CN1CCCN=C1/C=C/c1cccs1,Potency,[3],inactive
same,"activity change, negative = inhibition",[4],-29.2%
O=C(CCCCCCCCC#CI)Oc1ccccc1,Potency,[3],inactive
same,"activity change, negative = inhibition",[4],1.58%
CCCCCC1Nc2cc(C(F)(F)F)c(S(N)(=O)=O)cc2S(=O)(=O)N1 (stereo not given),Potency,[3],inactive
same,Potency,[4],inactive
CN(C)C(=S)SC(=S)N(C)C,Potency,[3],3.55 µM (active)
same,Potency,[4],1 µM (active)
Cn1c(=O)c2c(ncn2CC2OCCO2)n(C)c1=O,Potency,[3],inactive
same,"activity change, negative = inhibition",[4],-5.86%
OCC(CO)N[C@H]1C[C@](O)(CO)[C@@H](O)[C@H](O)[C@H]1O,Potency,[3],inactive
same,Potency,[4],inactive
C[C@H](N)[C@H](O)c1cccc(O)c1,Potency,[3],inactive
same,"activity change, negative = inhibition",[4],1.07%
CCOC(=O)n1ccn(C)c1=S,Potency,[3],inactive
same,Potency,[4],inactive
N[C@H](Cc1c[nH]c2ccccc12)C(=O)O,Potency,[3],inactive
same,Potency,[4],inactive
CC(C(=O)O)c1ccc(CC2CCCC2=O)cc1 (stereo not given),Potency,[3],inactive
same,Potency,[4],inactive
O=C(OCC(COC(=O)c1cccnc1)(COC(=O)c1cccnc1)COC(=O)c1cccnc1)c1cccnc1,Potency,[3],inactive
same,"activity change, negative = inhibition",[4],-26.9%
C[C@H]1C[C@H]2[C@@H]3CCC4=CC(=O)C=C[C@]4(C)[C@@]3(Cl)[C@@H](O)C[C@]2(C)[C@@]1(O)C(=O)CO,Potency,[3],inactive
same,Potency,[4],inactive
CCN(CC)CCNC(C(=O)OCCC(C)C)c1ccccc1 (stereo not given),Potency,[3],inactive
same,"activity change, negative = inhibition",[4],-14.1%
CC(C)C[C@@H](N)C(=O)O,Potency,[3],inactive
same,"activity change, negative = inhibition",[4],3.85% [at 27.1 µM]
Cc1ccc2c(Cl)cc(Cl)c(O)c2n1,Potency,[3],inactive
same,Potency,[4],inactive
C[N+]1(CC2COC(c3ccccc3)(C3CCCCC3)O2)CCCCC1 (stereo not given),Potency,[3],inactive
same,"activity change, negative = inhibition",[4],-2.6%
CCN(CC)C(=O)c1cccc(C)c1,Potency,[3],inactive
same,Potency,[4],inactive
CCN(CC)CC(=O)OCC(=O)[C@@]1(O)CC[C@H]2[C@@H]3CCC4=CC(=O)CC[C@]4(C)[C@H]3[C@@H](O)C[C@@]21C,Potency,[3],inactive
same,Potency,[4],inactive
CN1CCN(c2c(F)cc3c(=O)c(C(=O)O)cn(CCF)c3c2F)CC1,Potency,[3],inactive
same,"activity change, negative = inhibition",[4],2.09%
C/C=C/c1ccc(OC)cc1,Potency,[3],inactive
same,Potency,[4],inactive
CN(Cc1ccc(C(C)(C)C)cc1)Cc1cccc2ccccc12,Potency,[3],inactive
same,"activity change, negative = inhibition",[4],2.25%
CC(C)NCCCC1(C(N)=O)c2ccccc2-c2ccccc21,Potency,[3],inactive
same,Potency,[4],inactive
Cc1cc(C)c(/C=C2\C(=O)Nc3ccccc32)[nH]1,Potency,[3],inactive
same,"activity change, negative = inhibition",[4],-6.25%
O=C(O)c1cn(-c2ccc(F)cc2)c2cc(N3CCNCC3)c(F)cc2c1=O,Potency,[3],inactive
same,Potency,[4],inactive
O=C(CCCN1CC=C(n2c(=O)[nH]c3ccccc32)CC1)c1ccc(F)cc1,Potency,[3],inactive
same,Potency,[4],inactive
CC(=O)OCC(=O)[C@@]1(O)CC[C@H]2[C@@H]3CCC4=CC(=O)C=C[C@]4(C)[C@H]3[C@@H](O)C[C@@]21C,Potency,[3],inactive
same,Potency,[4],inactive
C[C@]12CC[C@@H]3c4ccc(O)cc4CC[C@H]3[C@@H]1CC[C@@H]2OC(=O)CCC1CCCC1,Potency,[3],inactive
same,"activity change, negative = inhibition",[4],-19.7%
COc1cc(NS(=O)(=O)c2ccc(N)cc2)ncn1,Potency,[3],inactive
same,Potency,[4],inactive
CCCCOc1ccc(CC(=O)NO)cc1,Potency,[3],inactive
same,"activity change, negative = inhibition",[4],-20.4% and -25.7%
CN1CCC(=C2c3ccccc3CCc3sccc32)CC1,Potency,[3],inactive
same,Potency,[4],14.1 µM (active)
CC(C(=O)O)c1ccc2c(c1)Cc1cccnc1O2 (stereo not given),Potency,[3],inactive
same,"activity change, negative = inhibition",[4],-13.6%
